In PubChem BioAssay (NCATS):
Records with an inconclusive call do not appear. Calls of active or inactive are those of the source. Unless noted, no rule for the calls is given here.

Experiments:
[1] = qHTS profiling of the MIPE4 collection as inhibitors of Plasmodium falciparum (3D7) proliferation (AID 743344);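 also: scaled between DMSO vehicle wells and 0.29 µM artemisinin as full inhibition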; conditions: P. falciparum 3D7 in erythrocytes, SYBR Green DNA fluorescence, 72 h; at 28.5 µM unless noted
Procedure, shortened: (§1)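 Parasite DNA was quantified by SYBR Green I fluorescence (ex 485, em 535 nm) after overnight lysis in saponin/Triton buffer at room temperature. Cultures at 0.3% parasitemia and 2.5% hematocrit were first exposed to compound for 72 h at 37 C; signals were normalised to artemisinin (0.29 uM) and vehicle wells.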

[2] = qHTS profiling of the MIPE4 collection as inhibitors of Plasmodium falciparum (DD2) proliferation (AID 743345); conditions: P. falciparum Dd2 in erythrocytes, SYBR Green DNA, 72 h; at 28.5 µM unless noted
Procedure, shortened: as §1

[3] = qHTS profiling of the MIPE4 collection as inhibitors of Plasmodium falciparum (DD2) proliferation (Rep 2) (AID 743346); conditions: P. falciparum Dd2 in erythrocytes, SYBR Green DNA, 72 h; at 28.5 µM unless noted
Procedure, shortened: as §1

[4] = qHTS profiling of the MIPE4 collection as inhibitors of Plasmodium falciparum (HB3) proliferation (AID 743347);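 also: plate controls were DMSO vehicle wells for no effect and artemisinin wells for full effect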; conditions: P. falciparum HB3 in erythrocytes, SYBR Green DNA, 72 h; at 28.5 µM unless noted
Procedure, shortened: as §1

[5] = High-throughput drug toxicity screening in the BPDCN cell line Gen2.2 (AID 1224824); conditions: Gen2.2 BPDCN cells; at 45.8 µM (top of the series) unless noted;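 also: cells exposed to compounds for 48 h before reading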
Procedure, shortened: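 CellTiter-Glo luminescence after 48 h compound exposure of Gen2.2 cells; percent activity set with DMSO as 100% and bortezomib (9.2 uM final) as 0%. Cells seeded at 500 per well, RPMI + 10% FBS, 37 °C.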

[6] = High-throughput drug toxicity screening in the BPDCN cell line Cal-1 (AID 1224825); conditions: Cal-1 BPDCN cell viability, qHTS; at 45.8 µM (top of the series) unless noted
Procedure, shortened: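 Percent activity derived from CellTiter-Glo luminescence, scaling DMSO to 100% and 9.2 uM final bortezomib to 0%. BPDCN Cal-1 cells (500/well, RPMI plus 10% FBS) incubated with compounds 48 hours at 37C before reading.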

[7] = qHTS assay for measurement of the activity of small molecule inhibitors on Zika virus induced Caspase-3 activity in human iPSC derived neural progenitor cells (hNPCs) (AID 1224857; active = well fitted inhibition curve with a large enough effect; also: nearly all actives have a fitted effect of over 65% in size; also: potency is read from the fitted curve at half-maximal effect)
Procedure, shortened: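 After overnight (16–20 h) culture at 350 cells/well, hNPCs get compound, then ZIKV 2 FFU/cell one hour later. Six hours on, Caspase-Glo 3/7 is added and luminescence measured.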

O=C(Nc1ccccc1Br)N[C@@H]1CCN(c2ccc(C(F)(F)F)cn2)C1
parasite growth, % of DMSO control [1]: 73.6%
parasite growth remaining, % of DMSO control (lower = more inhibition) [2]: 96.2%
parasite growth, % of control (lower = inhibition) [3]: 82.5%
growth, % of control [4]: 71.2%
cell viability, % of control (lower = more cytotoxic) [5]: 266%
viability (% of control) [6]: 101%
Potency [7]: inactive

Cn1c(N2CCCCS2(=O)=O)nc(C(=O)NCc2ccc(F)cc2)c(O)c1=O
parasite growth, % of DMSO control [1]: 101%
parasite growth remaining, % of DMSO control (lower = more inhibition) [2]: 104%
parasite growth, % of control (lower = inhibition) [3]: 83.1%
growth, % of control [4]: 62.6%
cell viability, % of control (lower = more cytotoxic) [5]: 60.2%
viability (% of control) [6]: 96.9%
Potency [7]: inactive

CCC(=O)NC[C@H](Cc1ccc(OCCc2nc(-c3ccccc3)oc2C)cc1)NC(C)=CC(=O)c1ccc(C(F)(F)F)cc1
parasite growth, % of DMSO control [1]: 6.82%
parasite growth remaining, % of DMSO control (lower = more inhibition) [2]: 7.84%
parasite growth, % of control (lower = inhibition) [3]: 21.5%
growth, % of control [4]: 9.04%
cell viability, % of control (lower = more cytotoxic) [5]: 96.4%
viability (% of control) [6]: 5.56%
Potency [7]: inactive

Cc1cc(OCCCc2c(C(=O)O)n(Cc3cccnc3)c3c(-c4c(COc5ccc(N6CCN([S+](C)(=O)[O-])CC6)cc5)nn(C)c4C)cccc23)cc(C)c1Cl
parasite growth, % of DMSO control [1]: 6.87%
parasite growth remaining, % of DMSO control (lower = more inhibition) [2]: 8.65%
parasite growth, % of control (lower = inhibition) [3]: 16%
growth, % of control [4]: 5.16%
cell viability, % of control (lower = more cytotoxic) [5]: 62.9%
viability (% of control) [6]: 96.7%
Potency [7]: inactive

O=c1cc(-c2cccc3c2Sc2ccccc2S3)oc(N2CCOCC2)c1
parasite growth, % of DMSO control [1]: 64.9%
parasite growth remaining, % of DMSO control (lower = more inhibition) [2]: 90.2%
parasite growth, % of control (lower = inhibition) [3]: 61.1%
growth, % of control [4]: 39.5%
cell viability, % of control (lower = more cytotoxic) [5]: 22.3%
viability (% of control) [6]: 35.7%
Potency [7]: inactive

CC1(C)S[C@H]2[C@H](NC(=O)[C@@H](N)c3ccc(O)cc3)C(=O)N2[C@@H]1C(=O)O
parasite growth, % of DMSO control [1]: 7.42%
parasite growth remaining, % of DMSO control (lower = more inhibition) [2]: 103%
parasite growth, % of control (lower = inhibition) [3]: 8.21%
growth, % of control [4]: 6.54%
cell viability, % of control (lower = more cytotoxic) [5]: 125%
viability (% of control) [6]: 19.4%
Potency [7]: inactive

CO[C@H]1C=CO[C@@]2(C)Oc3c(C)c(O)c4c(O)c(c5c(c4c3C2=O)NC2(CCN(CC(C)C)CC2)N=5)=NC(=O)C(C)=CC=C[C@H](C)[C@H](O)[C@@H](C)[C@@H](O)[C@@H](C)[C@H](OC(C)=O)[C@H]1C
parasite growth, % of DMSO control [1]: 5.28%
parasite growth remaining, % of DMSO control (lower = more inhibition) [2]: 17.8%
parasite growth, % of control (lower = inhibition) [3]: 12.8%
growth, % of control [4]: 5.92%
cell viability, % of control (lower = more cytotoxic) [5]: 106%
viability (% of control) [6]: 97.3%
Potency [7]: inactive

NC1CCC(Nc2nc(Nc3ccc(C(=O)N4CCCCC4)cc3)c3ncn(-c4cccc(F)c4)c3n2)CC1 (centres undefined)
parasite growth, % of DMSO control [1]: 113%
parasite growth remaining, % of DMSO control (lower = more inhibition) [2]: 89.1%
parasite growth, % of control (lower = inhibition) [3]: 47.7%
growth, % of control [4]: 71.8%
cell viability, % of control (lower = more cytotoxic) [5]: 208%
viability (% of control) [6]: 101%
Potency [7]: 16.6 µM (active)

CC(C)(Cc1ccc2ccccc2c1)NC[C@@H](O)COc1cccc(Cl)c1C#N
parasite growth, % of DMSO control [1]: 89.9%
parasite growth remaining, % of DMSO control (lower = more inhibition) [2]: 98.5%
parasite growth, % of control (lower = inhibition) [3]: 59.5%
growth, % of control [4]: 92%
cell viability, % of control (lower = more cytotoxic) [5]: 123%
viability (% of control) [6]: 12.4%
Potency [7]: inactive

COc1cc(NC(=O)c2ccc(-c3ccc(Cl)cc3)o2)cc(OC)c1
parasite growth, % of DMSO control [1]: 97.8%
parasite growth remaining, % of DMSO control (lower = more inhibition) [2]: 97.8%
parasite growth, % of control (lower = inhibition) [3]: 99.4%
growth, % of control [4]: 94.4%
cell viability, % of control (lower = more cytotoxic) [5]: 9.04%
viability (% of control) [6]: 6.59%
Potency [7]: inactive

O=C(O)c1cc(O)c2c(c1)C(=O)c1cccc(O)c1C2=O
parasite growth, % of DMSO control [1]: 62.1% [at 57.5 µM]
parasite growth remaining, % of DMSO control (lower = more inhibition) [2]: 73.9% [at 57.5 µM]
parasite growth, % of control (lower = inhibition) [3]: 43.2% [at 57.5 µM]
growth, % of control [4]: 44.1% [at 57.5 µM]
cell viability, % of control (lower = more cytotoxic) [5]: 168% [at 92.2 µM]
viability (% of control) [6]: 124% [at 92.2 µM]
Potency [7]: 38.2 µM (active)

NC(=O)c1cccc(-c2cc(Nc3ccc(OC(F)(F)F)cc3)ncn2)c1
parasite growth, % of DMSO control [1]: 12.3%
parasite growth remaining, % of DMSO control (lower = more inhibition) [2]: 63.7%
parasite growth, % of control (lower = inhibition) [3]: 23%
growth, % of control [4]: 8.8%
cell viability, % of control (lower = more cytotoxic) [5]: 370%
viability (% of control) [6]: 77.2%
Potency [7]: inactive
